{"source": "PubChem BioAssay AID1159580", "about": "(chemical genetic matrix, 2015)", "test": "chemical genetic growth profiling, strain panel (AID 1159580);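 note: tested at 20 µM; growth read once vehicle control cultures reached saturation at 30 °C; 1 = growth at the plate median or of vehicle wells; lower values mean less growth of the strain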", "settings": "growth OD", "note": "Out of some 5,500 compounds screened, about 2,000 (36%) were called active. Not shown: some 18% with an inconclusive outcome. The list shows a part of the results. Values without a mark were called inactive. Cut-off read from the data, not from the text of the source: active = normalized growth mostly below about 0.91 (no sharp cut-off); inconclusive = no clear call, values can overlap the other calls; inactive = mostly above about 0.92.", "data": [{"smiles": "C#C[C@]1(O)CCC2C3CCC4=CC(=O)CC[C@@H]4C3CC[C@@]21CC", "note": "(stereo not given in full)", "values": [{"measurement": "normalized growth", "setting": "S. cerevisiae deletion strains, locus YJR066W, strain TOR1, stronger effect = lower value", "value": 0.91}, {"measurement": "normalized growth", "setting": "S. cerevisiae deletion strains, locus YKL009W, strain mrt4, stronger effect = lower value", "value": 0.96}, {"measurement": "normalized growth", "setting": "S. cerevisiae deletion strains, locus YKL068W, stronger effect = lower value", "value": 0.999}, {"measurement": "normalized growth", "setting": "S. cerevisiae deletion strains, locus YKL085W, strain MDH1 (second series), stronger effect = lower value", "value": 0.988}, {"measurement": "normalized growth", "setting": "S. cerevisiae deletion strains, locus YKL085W, strain MDH1, stronger effect = lower value", "value": 0.988}, {"measurement": "normalized growth", "setting": "S. cerevisiae deletion strains, locus YKL160W, strain elf1, stronger effect = lower value", "value": 0.988}, {"measurement": "normalized growth", "setting": "S. cerevisiae deletion strains, locus YKL190W, strain CNB1, stronger effect = lower value", "value": 1.01}, {"measurement": "normalized growth", "setting": "S. cerevisiae deletion strains, locus YKR001C, strain vps1, stronger effect = lower value", "value": 1}, {"measurement": "normalized growth", "setting": "S. cerevisiae deletion strains, locus YKR026C, strain gcn3, stronger effect = lower value", "value": 1}, {"measurement": "normalized growth", "setting": "S. cerevisiae deletion strains, locus YKR091W, strain srl3, stronger effect = lower value", "value": 0.993}, {"measurement": "normalized growth", "setting": "S. cerevisiae deletion strains, locus YLL001W, strain dnm1, stronger effect = lower value", "value": 0.987}, {"measurement": "normalized growth", "setting": "S. cerevisiae deletion strains, locus YLL026W, stronger effect = lower value", "value": 1}, {"measurement": "normalized growth", "setting": "S. cerevisiae deletion strains, locus YLL041C, strain sdh2, stronger effect = lower value", "value": 0.99}, {"measurement": "normalized growth", "setting": "S. cerevisiae deletion strains, locus YLR027C, strain aat2, stronger effect = lower value", "value": 0.989}, {"measurement": "normalized growth", "setting": "S. cerevisiae deletion strains, locus YLR039C, strain RIC1, stronger effect = lower value", "value": 0.949}, {"measurement": "normalized growth", "setting": "S. cerevisiae deletion strains, locus YLR058C, strain SHM2, stronger effect = lower value", "value": 0.998}, {"measurement": "normalized growth", "setting": "S. cerevisiae deletion strains, locus YLR102C, strain apc9, stronger effect = lower value", "value": 0.992}, {"measurement": "normalized growth", "setting": "S. cerevisiae deletion strains, locus YLR113W, strain HOG1, stronger effect = lower value", "value": 0.946}, {"measurement": "normalized growth", "setting": "S. cerevisiae deletion strains, locus YLR221C, strain rsa3, stronger effect = lower value", "value": 0.997}, {"measurement": "normalized growth", "setting": "S. cerevisiae deletion strains, locus YLR258W, strain gsy2, stronger effect = lower value", "value": 1}, {"measurement": "normalized growth", "setting": "S. cerevisiae deletion strains, locus YLR262C, strain YPT6 (second series), stronger effect = lower value", "value": "0.829 (active)"}, {"measurement": "normalized growth", "setting": "S. cerevisiae deletion strains, locus YLR262C, strain YPT6, stronger effect = lower value", "value": 0.903}, {"measurement": "normalized growth", "setting": "S. cerevisiae deletion strains, locus YLR268W, strain sec22, stronger effect = lower value", "value": 0.958}, {"measurement": "normalized growth", "setting": "S. cerevisiae deletion strains, locus YLR320W, strain mms22, stronger effect = lower value", "value": 0.96}, {"measurement": "normalized growth", "setting": "S. cerevisiae deletion strains, locus YLR330W, strain CHS5, stronger effect = lower value", "value": 0.991}, {"measurement": "normalized growth", "setting": "S. cerevisiae deletion strains, locus YLR342W, strain FKS1 (second series), stronger effect = lower value", "value": 0.983}, {"measurement": "normalized growth", "setting": "S. cerevisiae deletion strains, locus YLR342W, strain FKS1, stronger effect = lower value", "value": 0.985}, {"measurement": "normalized growth", "setting": "S. cerevisiae deletion strains, locus YLR357W, strain rsc2, stronger effect = lower value", "value": 1.06}, {"measurement": "normalized growth", "setting": "S. cerevisiae deletion strains, locus YLR370C, strain arc18, stronger effect = lower value", "value": 0.984}, {"measurement": "normalized growth", "setting": "S. cerevisiae deletion strains, locus YLR371W, strain rom2, stronger effect = lower value", "value": 0.992}, {"measurement": "normalized growth", "setting": "S. cerevisiae deletion strains, locus YLR384C, strain iki3, stronger effect = lower value", "value": 0.992}, {"measurement": "normalized growth", "setting": "S. cerevisiae deletion strains, locus YLR418C, strain cdc73, stronger effect = lower value", "value": 1.03}, {"measurement": "normalized growth", "setting": "S. cerevisiae deletion strains, locus YML016C, strain PPZ1, stronger effect = lower value", "value": 0.989}, {"measurement": "normalized growth", "setting": "S. cerevisiae deletion strains, locus YML032C, strain rad52, stronger effect = lower value", "value": 0.977}, {"measurement": "normalized growth", "setting": "S. cerevisiae deletion strains, locus YML120C, strain ndi1, stronger effect = lower value", "value": 1.01}, {"measurement": "normalized growth", "setting": "S. cerevisiae deletion strains, locus YML124C, strain tub3, stronger effect = lower value", "value": 0.988}, {"measurement": "normalized growth", "setting": "S. cerevisiae deletion strains, locus YMR058W, strain fet3, stronger effect = lower value", "value": 0.987}, {"measurement": "normalized growth", "setting": "S. cerevisiae deletion strains, locus YMR078C, strain ctf18, stronger effect = lower value", "value": 0.989}, {"measurement": "normalized growth", "setting": "S. cerevisiae deletion strains, locus YMR125W, strain sto1, stronger effect = lower value", "value": 1}, {"measurement": "normalized growth", "setting": "S. cerevisiae deletion strains, locus YMR129W, stronger effect = lower value", "value": 0.983}, {"measurement": "normalized growth", "setting": "S. cerevisiae deletion strains, locus YMR205C, strain PFK2, stronger effect = lower value", "value": 0.989}, {"measurement": "normalized growth", "setting": "S. cerevisiae deletion strains, locus YMR223W, strain ubp8, stronger effect = lower value", "value": 0.987}, {"measurement": "normalized growth", "setting": "S. cerevisiae deletion strains, locus YMR231W, strain pep5, stronger effect = lower value", "value": 0.999}, {"measurement": "normalized growth", "setting": "S. cerevisiae deletion strains, locus YMR307W, strain GAS1, stronger effect = lower value", "value": 1.12}, {"measurement": "normalized growth", "setting": "S. cerevisiae deletion strains, locus YNL067W, strain RPL9B, stronger effect = lower value", "value": 1.01}, {"measurement": "normalized growth", "setting": "S. cerevisiae deletion strains, locus YNL071W, strain lat1, stronger effect = lower value", "value": 0.992}, {"measurement": "normalized growth", "setting": "S. cerevisiae deletion strains, locus YNL128W, strain TEP1, stronger effect = lower value", "value": 0.988}, {"measurement": "normalized growth", "setting": "S. cerevisiae deletion strains, locus YNL153C, strain GIM3, stronger effect = lower value", "value": 1.01}, {"measurement": "normalized growth", "setting": "S. cerevisiae deletion strains, locus YNL183C, strain NPR1, stronger effect = lower value", "value": 0.922}, {"measurement": "normalized growth", "setting": "S. cerevisiae deletion strains, locus YNL209W, strain ssb2, stronger effect = lower value", "value": 0.993}, {"measurement": "normalized growth", "setting": "S. cerevisiae deletion strains, locus YNL233W, strain BNI4, stronger effect = lower value", "value": 0.992}, {"measurement": "normalized growth", "setting": "S. cerevisiae deletion strains, locus YNL248C, strain rpa49, stronger effect = lower value", "value": 1}, {"measurement": "normalized growth", "setting": "S. cerevisiae deletion strains, locus YNL250W, strain rad50, stronger effect = lower value", "value": 0.988}, {"measurement": "normalized growth", "setting": "S. cerevisiae deletion strains, locus YNL271C, strain bni1, stronger effect = lower value", "value": 0.982}, {"measurement": "normalized growth", "setting": "S. cerevisiae deletion strains, locus YNL298W, strain CLA4, stronger effect = lower value", "value": 0.961}, {"measurement": "normalized growth", "setting": "S. cerevisiae deletion strains, locus YNL307C, strain MCK1, stronger effect = lower value", "value": 0.98}, {"measurement": "normalized growth", "setting": "S. cerevisiae deletion strains, locus YNL322C, strain KRE1 (second series), stronger effect = lower value", "value": 1}, {"measurement": "normalized growth", "setting": "S. cerevisiae deletion strains, locus YNR049C, strain mso1, stronger effect = lower value", "value": 1}, {"measurement": "normalized growth", "setting": "S. cerevisiae deletion strains, locus YNR052C, strain pop2, stronger effect = lower value", "value": 0.964}, {"measurement": "normalized growth", "setting": "S. cerevisiae deletion strains, locus YOL006C, strain TOP1, stronger effect = lower value", "value": 1.03}, {"measurement": "normalized growth", "setting": "S. cerevisiae deletion strains, locus YOL012C, strain htz1", "value": 1.51}, {"measurement": "normalized growth", "setting": "S. cerevisiae deletion strains, locus YOL147C, strain pex11, stronger effect = lower value", "value": 0.994}, {"measurement": "normalized growth", "setting": "S. cerevisiae deletion strains, locus YOR001W, strain rrp6, stronger effect = lower value", "value": 0.967}, {"measurement": "normalized growth", "setting": "S. cerevisiae deletion strains, locus YOR061W, strain CKA2, stronger effect = lower value", "value": 0.983}, {"measurement": "normalized growth", "setting": "S. cerevisiae deletion strains, locus YOR069W, strain VPS5, stronger effect = lower value", "value": 0.991}, {"measurement": "normalized growth", "setting": "S. cerevisiae deletion strains, locus YOR070C, strain gyp1, stronger effect = lower value", "value": 0.995}, {"measurement": "normalized growth", "setting": "S. cerevisiae deletion strains, locus YOR080W, strain dia2, stronger effect = lower value", "value": 0.996}, {"measurement": "normalized growth", "setting": "S. cerevisiae deletion strains, locus YOR083W, strain WHI5, stronger effect = lower value", "value": 0.997}, {"measurement": "normalized growth", "setting": "S. cerevisiae deletion strains, locus YOR106W, strain vam3, stronger effect = lower value", "value": 0.997}, {"measurement": "normalized growth", "setting": "S. cerevisiae deletion strains, locus YOR136W, strain idh2, stronger effect = lower value", "value": 0.991}, {"measurement": "normalized growth", "setting": "S. cerevisiae deletion strains, locus YOR144C, strain elg1, stronger effect = lower value", "value": 0.994}, {"measurement": "normalized growth", "setting": "S. cerevisiae deletion strains, locus YOR184W, strain ser1, stronger effect = lower value", "value": 0.912}, {"measurement": "normalized growth", "setting": "S. cerevisiae deletion strains, locus YOR231W, strain MKK1, stronger effect = lower value", "value": 0.983}, {"measurement": "normalized growth", "setting": "S. cerevisiae deletion strains, locus YOR265W, strain rbl2, stronger effect = lower value", "value": 1}, {"measurement": "normalized growth", "setting": "S. cerevisiae deletion strains, locus YOR270C, strain vph1, stronger effect = lower value", "value": 0.957}, {"measurement": "normalized growth", "setting": "S. cerevisiae deletion strains, locus YOR290C, strain snf2, stronger effect = lower value", "value": 0.98}, {"measurement": "normalized growth", "setting": "S. cerevisiae deletion strains, locus YOR316C, strain cot1, stronger effect = lower value", "value": 0.989}, {"measurement": "normalized growth", "setting": "S. cerevisiae deletion strains, locus YPL051W, strain arl3, stronger effect = lower value", "value": 0.979}, {"measurement": "normalized growth", "setting": "S. cerevisiae deletion strains, locus YPL055C, strain LGE1, stronger effect = lower value", "value": 1.04}, {"measurement": "normalized growth", "setting": "S. cerevisiae deletion strains, locus YPL078C, strain atp4, stronger effect = lower value", "value": 0.996}, {"measurement": "normalized growth", "setting": "S. cerevisiae deletion strains, locus YPL106C, strain sse1, stronger effect = lower value", "value": 1.06}, {"measurement": "normalized growth", "setting": "S. cerevisiae deletion strains, locus YPL240C, strain hsp82, stronger effect = lower value", "value": 1}, {"measurement": "normalized growth", "setting": "S. cerevisiae deletion strains, locus YPL241C, strain CIN2, stronger effect = lower value", "value": 1}, {"measurement": "normalized growth", "setting": "S. cerevisiae deletion strains, locus YPL256C, strain CLN2, stronger effect = lower value", "value": 0.963}, {"measurement": "normalized growth", "setting": "S. cerevisiae deletion strains, locus YPR119W, strain clb2, stronger effect = lower value", "value": 1}, {"measurement": "normalized growth", "setting": "S. cerevisiae deletion strains, locus YPR141C, strain kar3, stronger effect = lower value", "value": 0.983}, {"measurement": "normalized growth", "setting": "S. cerevisiae deletion strains, locus YPR163C, strain tif3, stronger effect = lower value", "value": 0.99}, {"measurement": "normalized growth", "setting": "S. cerevisiae deletion strains, locus YPR167C, strain met16, stronger effect = lower value", "value": 0.988}, {"measurement": "normalized growth", "setting": "S. cerevisiae deletion strains, strain wtn01, stronger effect = lower value", "value": 0.973}, {"measurement": "normalized growth", "setting": "S. cerevisiae strains, strain wild type, stronger effect = lower value", "value": 1.02}]}]}
